Measurements reported in PubChem BioAssay (EPA / NIEHS).
Results filed as inconclusive are left out. Active and inactive are the calls of the source. How the source made its calls: active means hit-call score of the fitted dose curve at least 0.9, where 1 is the maximum; inconclusive means response in the unintended direction; inactive means score below 0.9.

Each molecule was assayed against Bile acid receptor (Homo sapiens) (UniProt Q96RI1) (assay: OT_FXR_FXRSRC1_0480: Odyssey Thera (OT) 8-hour HEK293T Protein-Complementation Assay for Farnesoid X receptor/SRC-1 Co-activator (AID 2283383)).
Chain of Bile acid receptor (Homo sapiens) (Q96RI1 whole entry, looked up, the tested form may be a part): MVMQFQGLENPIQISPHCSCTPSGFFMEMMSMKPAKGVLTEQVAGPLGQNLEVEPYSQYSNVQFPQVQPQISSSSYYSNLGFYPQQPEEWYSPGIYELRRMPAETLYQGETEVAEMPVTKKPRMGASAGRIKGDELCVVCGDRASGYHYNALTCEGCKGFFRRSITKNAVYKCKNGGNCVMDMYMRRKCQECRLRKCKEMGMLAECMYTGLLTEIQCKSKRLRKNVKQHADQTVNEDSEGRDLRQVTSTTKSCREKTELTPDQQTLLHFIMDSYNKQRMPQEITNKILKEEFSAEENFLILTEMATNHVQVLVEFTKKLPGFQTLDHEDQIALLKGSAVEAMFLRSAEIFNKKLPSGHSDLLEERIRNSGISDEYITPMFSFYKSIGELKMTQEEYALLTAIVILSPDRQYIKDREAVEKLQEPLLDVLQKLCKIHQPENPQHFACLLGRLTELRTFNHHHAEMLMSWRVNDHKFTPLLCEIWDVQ
Method: OT_FXR_FXRSRC1_0480 is a cell-based assay that uses HEK293T, a human kidney cell line, with measurements taken at 8 hours after chemical dosing in a 384-well plate.OT_FXR_FXRSRC1_0480 is one of one assay component(s) measured or calculated from the OT_FXR_FXRSRC1_0480 assay. It is designed to make measurements of protein fragment complementation, a form of binding reporter, as detected with fluorescence intensity signals by Protein-fragment Complementation technology.Data from the assay component OT_FXR_FXRSRC1_0480 was analyzed into 1 assay endpoint. This assay endpoint, OT_FXR_FXRSRC1_0480, was analyzed in the positive analysis fitting direction relative to DMSO as the negative control and baseline of activity. Using a type of binding reporter, measures of receptor for gain-of-signal activity can be used to understand the binding at the pathway-level as they relate to the gene NR1H4. Furthermore, this assay endpoint can be referred to as a primary readout, because the performed assay has only produced 1 assay endpoint. To generalize the intended target to other relatable targets, this assay endpoint is annotated to the nuclear receptor intended target family, where the subfamily is non-steroidal.
Protein-fragment complementation assay, or PCA, is a method for the identification and quantification of protein-protein interactions. In the PCA, the proteins of interest ("bait" and "prey") are each covalently linked to fragments of a third protein (e.g. DHFR, which acts as a "reporter"). Interaction between the bait and the prey proteins brings the fragments of the reporter protein in close proximity to allow them to form a functional reporter protein whose activity can be measured.
For `COc1ccc(OC(F)(F)F)cc1CN[C@H]1CCCN[C@H]1c1ccccc1`, the AC50 was 11.3 µM (active).
In the case of `Cn1cnc2c1c(=O)[nH]c(=O)n2C`, the outcome is reported as “inactive”.
For `CC(C)c1cccc(C(C)C)c1`, the outcome was “inactive”.
`O=C(O)CN(CC(=O)O)CC(=O)O` was tested, and the outcome was “inactive”.
In the case of `Cc1c(C)c2c(c(C)c1O)CCC(C)(COc1ccc(CC3SC(=O)NC3=O)cc1)O2` (stereo unspecified), the AC50 is reported as 20 µM (active).
`Cc1cc(Cc2ccc(N)c(C)c2)ccc1N` was tested, and the AC50 was 50 µM (active).
In the case of `CC(C)OC(=O)C(C)(C)Oc1ccc(C(=O)c2ccc(Cl)cc2)cc1`, the AC50 is reported as 12.8 µM (active).
In the case of `CCCCC(CC)COP(=O)(OCC(CC)CCCC)OCC(CC)CCCC` (stereo unspecified), the AC50 is reported as 15.6 µM (active).
With `CCCCc1nc2cccnc2n1Cc1ccc(-c2ccccc2-c2nnn[nH]2)cc1` the AC50 was 60.8 µM (active).
In the case of `O=C(Oc1ccccc1)c1cccc(C(=O)Oc2ccccc2)c1`, the AC50 is reported as 72 µM (active).
For `CC(COCC(C)OC(=O)c1ccccc1)OC(=O)c1ccccc1` (stereo unspecified), the AC50 was 19.4 µM (active).
`CCc1nc(N)nc(N)c1-c1ccc(Cl)cc1` was tested, and the outcome was “inactive”.
In the case of `Nc1nc(Cl)nc2c1ncn2[C@H]1C[C@H](O)[C@@H](CO)O1`, the AC50 is reported as 15.2 µM (active).
For `CC(C)COC(=O)CCCCC(=O)OCC(C)C`, the outcome was “inactive”.
`COc1ccc(C(=O)Nc2nc3ccccc3c(NCc3ccccc3)c2C#N)cc1` was tested, and the outcome was “inactive”.
In the case of `C=CCc1ccc(OC)c(OC)c1`, the outcome is reported as “inactive”.
In the case of `O=C(N[C@@H](c1ccccc1)[C@@H]1CCCCN1)c1cccc(C(F)(F)F)c1Cl`, the AC50 is reported as 31.6 µM (active).
`CN(C)C(=O)NC1(c2ccccc2)CCN(CCC[C@]2(c3ccc(Cl)c(Cl)c3)CCCN(C(=O)c3ccccc3)C2)CC1` was tested, and the AC50 was 15.9 µM (active).
For `S=c1[nH]c2ccccc2s1`, the outcome was “inactive”.
`Cc1cn([C@H]2C=C[C@@H](CO)O2)c(=O)[nH]c1=O` was tested, and the outcome was “inactive”.
For `CC(=O)OC1CC(C)OC(C)O1` (stereo unspecified), the outcome was “inactive”.
`CC(C)c1cccc(C(C)C)c1NC(=O)NS(=O)(=O)c1cc(C(C)(C)O)co1` was tested, and the outcome was “inactive”.
In the case of `COC(=O)CCC(=O)OC`, the outcome is reported as “inactive”.
For `Cc1cc(SC2=C(O)C[C@@](CCc3ccc(N)cc3)(C(C)C)OC2=O)c(C(C)(C)C)cc1CO`, the outcome was “inactive”.
With `CCCCCCC(C=O)=Cc1ccccc1` the AC50 was 50 µM (active).
With `CC(=O)S[C@H](C(=O)N[C@H]1Cc2ccccc2[C@H]2CCC[C@@H](C(=O)O)N2C1=O)C(C)C` the outcome was “inactive”.
For `CN(C)C(=O)NC1(c2ccccc2)CCN(CC[C@@]2(c3ccc(F)c(F)c3)CN(C(=O)c3ccccc3)CCO2)CC1`, the outcome was “inactive”.
With `CCCCCCC(CCCCCCCCCCC(=O)OCC(COC(C)=O)OC(C)=O)OC(C)=O` (stereo unspecified) the outcome was “inactive”.
In the case of `CCCCC(CC)COC(=O)CCCCCCCC(=O)OCC(CC)CCCC` (stereo unspecified), the outcome is reported as “inactive”.
`NC(=Nc1ccccc1)Nc1ccccc1` was tested, and the outcome was “inactive”.
In the case of `C=CCCCCCCCCCCCC`, the outcome is reported as “inactive”.
In the case of `CSc1ccc(Oc2ccc(S(N)(=O)=O)cc2CN(C)C)cc1C`, the outcome is reported as “inactive”.
For `O=C1c2c(O)cccc2Cc2cccc(O)c21`, the outcome was “inactive”.
For `Cc1ccc(C(C)(C)C)c(O)c1`, the AC50 was 60.6 µM (active).
`O=C(NS(=O)(=O)/C=C/c1cccs1)c1ccc(F)cc1Br` was tested, and the outcome was “inactive”.
For `CCCCC(CC)CO` (stereo unspecified), the outcome was “inactive”.
